Data published in ChEMBL document CHEMBL3988442, “University of Dundee, Small-Polar-MMV Screening Library” (2021).
“And” between values parts separate entries of the source, which are not always exact repeats. Equal values may be shown once. Out of some 34,000 compounds screened, about 290 (0.85%) showed an effect of 50% or more. Many of the other results were omitted from the sample, so strong results are more common in it than they were.

System: Plasmodium falciparum
Assay: Plasmodium falciparum sporozoite viability assay
Format: functional, organism-based
Parameters: scale not given: in the data most compounds retested in dose-response had high values

SMILES	Percent Effect (10 mM as filed; unlikely as a test dose)	Percent Effect
Cc1cnn(CC2CCCCN2Cc2nc(C)c3ccccc3n2)c1 (centres undefined)	35.56% and 21.88% and 27.76%	
Cc1nc(COC[C@@]23CCC[C@@H]2CN(Cc2cnn(C)c2)C3)cs1		2.977%
Cc1nc(CN2CC(CCCc3ccccn3)(C(=O)N(C)C)C2)co1		-0.6757%
CC(C(=O)N1CCN(Cc2ccc3c(c2)OCO3)CC1)n1ccnc1 (centres undefined)		3.608%
CCC(=O)N1CCCC(C(=O)c2cnn(-c3ccc(F)cc3)c2N)C1 (centres undefined)	46.01% and 80.8% and 57.02%	
CC1CCCN(C(=O)C2CCN(c3snc4ccccc34)CC2)C1 (centres undefined)		6.864%
Cc1cc(C)nc(N2CCC(CNC(=O)c3ccccn3)CC2)n1		1.904%
Nc1cccc(C2CN(C(=O)CN3CCOCC3)CCO2)n1 (centres undefined)		3.517%
COCCN(C(=O)c1ccccn1)c1nc2c(s1)CCc1c-2cnn1C	80.83% and 57.64% and 71.31%	
CC/N=c1\nc(NCC)nc2n1C(O)(Nc1cccc(C)c1C)CS2 (centres undefined)	-13.62% and 2.28%	
O=C(c1ccc(C2CCCO2)s1)N1CCOCC1 (centres undefined)	-24.05% and -11.59%	
COc1cccc(-c2cc(C3CCCNC3)ccn2)c1 (centres undefined)		10.99%
COCCOCC(=O)Nc1ccc(C)cc1F		-13.64%
CN(C)CCN1Cc2ncn(C)c2C(COCC(=O)N(C)C)C1 (centres undefined)		10.44%
Cc1ccnc(NC(=O)CCNC(=O)c2ccccc2Cl)c1	67.45% and 43.1%	
Cc1noc(C2CCCN(C(=O)c3ccc(N(C)C)nc3)C2)n1 (centres undefined)		8.423%
COCCCN1Cc2cccc(NC(=O)c3cc(F)cc(F)c3)c2C1	-15.93% and -21.99% and -27.51%	
O=C(N[C@@H]1CC[C@@H](N2CCCC2)[C@@H]1O)c1cc2ccccc2[nH]1		4.476%
Cc1cc(C(=O)N2CCC3(C2)CN(c2cccnc2)C(=O)CN3C)[nH]n1.O=C(O)C(F)(F)F.O=C(O)C(F)(F)F (centres undefined)		9.444%
CN1CCN(C2CCN(c3ccnc(-c4ccccc4)n3)CC2)C1=O	-12.56% and 9.01% and -14.11%	
CCCc1cc(CNC(=O)C2CCOc3ccccc3C2)on1 (centres undefined)		10.71%
COc1ccc(Br)c(C(=O)NCC2CC2)c1		3.186%
COCC(=O)N1CC[C@@H]2O[C@H](COCc3ccncc3)CC[C@@H]21.O=C(O)C(F)(F)F		-3.886%
CN1CCCC1c1ccnc(C(=O)N(C)C2CCCCC2)c1 (centres undefined)		7.615%
Cc1ccnc(NC(=O)c2ccc(-n3ncc(C#N)c3N)cc2)c1		11.53%
O=C(CC1CC1)N1CCCn2nnc(CNc3ncccn3)c2C1		2.773%
CCn1ncc2c1CCCC2NCc1cccc2c1OCO2 (centres undefined)	87.89% and 80.38% and 88.9%	
Cc1cc(NC(=O)CNC2CCc3nc(C(C)C)nn3C2)no1 (centres undefined)		3.617%
c1cnc(-c2nc(CN3CCCN(Cc4cccs4)CC3)cs2)nc1	-6.924% and 13.02% and 13.14%	
